# Screens deposited in PubChem by National Center for Advancing Translational Sciences (NCATS).
# D2 PAM-1 = positive allosteric modulators of human D2 dopamine receptor. P14416. HEK293 T-REx D2, calcium flux, EC20 dopamine potentiation. potentiation, % at 10 µM. 340,000 compounds, 0.34% hits;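 active means potentiation over 3 SD above the plate norm, cut at about 30% in these data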; further: 0% is about no effect
#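 Cells plated with tetracycline inducer and held overnight at 30 C; calcium dye loaded 30–90 min at room temperature; baseline taken, compound added and read 180 s; EC20 dopamine then added and read 180 s.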
# D2 PAM-2 = human D2 receptor positive allosteric modulation; P14416; DiscoveRx D2 beta-arrestin cells, luminescence, 90 min; 100% = 57 uM dopamine signal; potentiation, % (concentration not given with the values); 360,000 compounds, 0.23% hits; in the data active means potentiation above about 50%; inconclusive means mostly about 30% to 49%
#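 PathHunter beta-arrestin assay in DiscoveRx D2 cells. Compounds were added with an EC20 of dopamine (50 nM final) for 90 min at 37 deg C. Luminescence was read 1 h after detection reagent, with 57 uM dopamine as the EC100 control.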
# D2 antagonist = D2 dopamine receptor (human) antagonism; inhibition, % at 10 µM; P14416; 340,000 compounds, 2% hits; AID 485344; HEK293 TREx D2 cells, calcium flux, dopamine EC80; in the data active means inhibition above about 30%; inactive means below that, where a call was filed; further: 0% is about no effect
#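 Measurement of antagonist activity uses fluorescent calcium dye in inducible HEK293 T-REx D2 cells: 10 s baseline, compound addition with 180 s read, EC80 dopamine addition with a further 180 s read.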
# D2 ag-1 = agonists of human D2 dopamine receptor (beta-arrestin); DiscoveRx PathHunter D2 beta-arrestin, luminescence, 90 min; 100% = 57 uM dopamine signal; P14416; 360,000 compounds, 0.084% hits; activation, % (test concentration not listed); in the data active means activation above about 40%; inconclusive means between about 15% and that limit
#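 DiscoveRx PathHunter D2 beta-arrestin cells (2,100/well) attached overnight, then compound-stimulated 90 min at 37 C in HBSS/10 mM HEPES/0.1% Tween-20 buffer; beta-galactosidase complementation read by luminescence after 1 h at ambient temperature. Dopamine 57 uM final (EC100) as control.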
# D2 ag-2 = agonists of human D2 dopamine receptor; P14416; HEK293 T-REx D2 cells, calcium flux agonist mode; activation, % at 2 µM; 340,000 compounds, 0.53% hits;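 active means activation over 3 SD above normal in the single-dose calcium agonist read, cut at about 30% in these data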; further: 0% is about no effect
#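 Agonism is scored from calcium flux in a force-coupled, inducible HEK293 cell line expressing D2, read kinetically for 180 s after compound addition against dopamine controls.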
# D3 arrestin ag = confirmation of human D3 dopamine receptor agonists, beta-arrestin. shares compounds with D2 ag-2. DiscoveRx D3 beta-arrestin cells, luminescence, 90 min. Potency, µM (highest dose often 76.9 µM), inactives show top-dose activation, most hits filed as activators. 2,300 compounds, 4% hits;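 further: potency means the concentration at half of the fitted maximal effect; 100% = dopamine control response; nearly all actives have a fitted effect of over 70% in size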
# Target sequence (P35462 whole entry, looked up): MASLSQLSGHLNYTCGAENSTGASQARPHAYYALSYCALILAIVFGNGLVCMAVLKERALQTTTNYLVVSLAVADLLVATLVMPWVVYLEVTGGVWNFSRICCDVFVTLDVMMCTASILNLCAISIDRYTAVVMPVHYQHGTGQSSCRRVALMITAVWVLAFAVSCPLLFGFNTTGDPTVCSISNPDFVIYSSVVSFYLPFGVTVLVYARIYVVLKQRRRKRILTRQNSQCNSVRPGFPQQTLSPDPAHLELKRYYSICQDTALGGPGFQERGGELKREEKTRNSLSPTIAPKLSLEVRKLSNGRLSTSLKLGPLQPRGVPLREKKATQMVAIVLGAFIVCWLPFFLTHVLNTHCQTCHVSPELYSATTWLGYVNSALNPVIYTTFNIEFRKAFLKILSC
# D2 ag-3 = counter-screen for D3 agonists: human D2 dopamine receptor agonism; shares compounds with D2 ag-2; DiscoveRx PathHunter D2 beta-arrestin, luminescence, 90 min; response scale: percent relative to full dopamine signal; Potency, µM (titrated, usually from 76.9 µM), without a hit: at the top dose activation, hits mostly activators; 2,300 compounds, 5.9% hits; further: potency means the concentration at half of the fitted maximal effect; % of control where 0% means no effect; nearly all actives have a fitted effect of over 70% in size
# Numbers without * were called inactive; ? = inconclusive; nt = no result shown; ! = repeats disagree. The list is not random: actives were taken first. Their share in the collection is about 2.4%. Unless noted, the call rests on the fitted dose curve; in most records, active means well fitted activation curve with a large enough effect; inconclusive means small, poorly fitted or top-dose-only effect; inactive means flat fitted curve, though single readings scatter.
SMILES,D2 PAM-1,D2 PAM-2,D2 antagonist,D2 ag-1,D2 ag-2,D3 arrestin ag,D2 ag-3
c1ccc(N2CCN(Cc3ccsc3)CC2)nc1,-16,101*,84*,66*,76*,?,0.71µM*
COc1ccc(-c2cc(C(=O)N3CCCC(C(F)(F)F)C3)c3ccccc3n2)cc1 (stereo not drawn),9,1,7,2,0,-7%,-2%
CN(CCCNC(=O)CCCOc1cc(=O)n(C)c2ccccc12)Cc1ccccc1,-14,-19,23,-5,1,nt,nt
CC(=O)Nc1ccc(C2=CC(=O)CC(C)(C)C2)cc1,1,-7,-4,-10,-1,-5%,-1%
O=C(O)CC1S/C(=N/N=C2CCCCC2)N(c2ccccc2)C1=O (stereo not drawn),10,-1,-12,-1,0,nt,nt
CCc1cccc(CC)c1NC(=O)c1c(C)oc2ccc(O)c(CN3CCOCC3)c12,11,nt,nt,nt,nt,nt,nt
CN1CCC2(CC1)C1CN(C)CC=C1C(C#N)=C(N)C2(C#N)C#N (stereo not drawn),-17,3,30,14,46*!,29%,?
CCc1ccccc1NC(=O)c1cc(-c2cccc(O)c2)on1,nt,3,nt,-2,nt,-8%,-1%
COc1ccc(OCC(O)CNCCOc2ccccc2OC)c(C(C)(C)C)c1 (stereo not drawn),-21,-10,71*,2,45*,22%,19%
O=C(NNC(=O)c1cccc(C(F)(F)F)c1)c1ccc(-n2cnnn2)cc1,nt,0,nt,-1,nt,nt,nt
Cc1ccccc1Cn1c(=O)n(CCc2ccccc2)c(=O)c2c(C)c(C)sc21,-1,nt,nt,nt,0,nt,nt
O=c1c2cccnc2[nH]c(=S)n1CCCN1CCN(c2ccc(F)cc2)CC1,-24,-30,101*,13,54*,5%,14%
COc1cc(/C=N/Nc2cc(C)nc(NS(=O)(=O)c3ccccc3)n2)ccc1O,-2,5,26,-1,-1,10%,-2%
Cc1cc(NC(=O)CSCC(=O)Nc2cc(Cl)ccc2N2CCN(C)CC2)no1,4,-11,4,-3,1,0%,0%
COc1ccc(-c2nn(CC(=O)Nc3ccc(Cl)c(Cl)c3)c(=O)c3ccccc23)cc1,6,-1,29,-4,54*,-8%,-4%
COc1ccccc1Nc1nc(N)nc(CN2CCN(c3ccccc3)CC2)n1,-23,-6,44*,6,52*,-4%,9%
O=C(NCCN1CCN(c2ccccc2)CC1)C1CCN(S(=O)(=O)c2cccc3nsnc23)CC1,nt,-1,55*,?,28,?,22%
Nc1cccc(O)c1,13,1,6,4,0,-2%,-3%
COc1ccccc1-n1nnnc1SCc1ccccc1,-6,-17,12,5,-1,nt,nt
O=C(NC1CCCC1)C1CCC(CNS(=O)(=O)c2ccc(F)cc2)CC1 (stereo not drawn),7,-2,15,-2,-1,-9%,0%
CC(=O)NC(c1cccc(F)c1)c1nc(-c2ccccc2C)cs1 (stereo not drawn),nt,-5,nt,-3,nt,nt,nt
Cc1cc(C)n(CCCNC(=O)C2CCC(=O)N(CCc3ccc(Cl)cc3)C2)n1 (stereo not drawn),6,-8,-1,-2,0,nt,nt
O=C1c2ccccc2C(c2nc3ccccc3[nH]2)N1Cc1ccco1 (stereo not drawn),nt,-5,nt,-4,nt,nt,nt
CCc1nc2ccc(C(=O)NCCCN3CCN(c4ccccc4F)CC3)cc2nc1CC,-20,-20,88*,6,17,24%,16%
CC1(C)CC(O)(CNCc2ccc3c(c2)OCO3)CCO1 (stereo not drawn),-22,18,88*,?,70*,30%,?
SMILES,D2 PAM-1,D2 PAM-2,D2 antagonist,D2 ag-1,D2 ag-2,D3 arrestin ag,D2 ag-3
COc1ccc(N=C2NC(=O)S/C2=C\c2ccc(N(C)C)cc2)cc1,-20,-47,-15,-5,14,-25%,-13%
CCn1cc(C(=O)NCc2ccc3c(c2)OCO3)c(=O)c2ccc(C)nc21,6,nt,-21,nt,0,nt,nt
O=C(NC(=S)N1CCN(C/C=C/c2ccccc2)CC1)c1c(F)cccc1F,-3,-7,-12,-3,0,nt,nt
CCOC(=O)c1sc(NC(=O)CSCc2c(C)noc2C)nc1C,1,-3,-7,10,-1,-5%,-4%
CCOc1ccccc1-n1nnnc1SCC(=O)NC(=O)Cc1ccccc1,-14,-20,-12,-6,-1,-3%,-1%
CN1CCc2c(sc(/N=C/c3cc(C(C)(C)C)ccc3O)c2C#N)C1,-23,27,90*,43*,92*,20%,?
O=[N+]([O-])c1ccc(O)c(-c2cc(C(F)(F)F)nc(-c3ccccc3)n2)c1,-5,7,21,0,14,?,2%
O=C(Nc1ccc(C(=O)NCCCN2CCN(c3ccc(F)cc3)CC2)cc1)C1=CSCCO1,-25,-52,69*,11,69*,-14%,25%
CCOC(=O)N1CCC(NCCNC(=O)c2ccco2)CC1,-24,12,38*,-17,76*,-1%,22%
COc1ccccc1C(=O)NC(CCSC)C(=O)OCC(=O)N1CCCC1=O (stereo not drawn),-8,-5,-21,-2,-1,-3%,-1%
Cn1c(N)c(C(=O)CSc2nnc3n2CCCCC3)c(=O)n(C)c1=O,nt,-9,nt,8,nt,nt,nt
Cc1ccc(-c2[nH]ncc2CN2CCN(C(=O)c3cccs3)CC2)cc1C,-32,-15,66*,6,77*,?,21%
CC(=O)OCC1=C[C@@H]2OC(=O)C3=CO[C@@H](O[C@@H]4O[C@H](CO)[C@@H](O)[C@H](O)[C@H]4O)[C@H]1[C@@H]32,1,-5,4,-2,0,1%,-3%
Cc1ccc(C)c(N2CCN(C(=O)c3cc(S(=O)(=O)N4CCC(C)CC4)cn3C)CC2)c1,8,nt,nt,nt,0,nt,nt
Cc1nn(-c2ccccc2)c(C)c1/C=N/N1CCN(c2ccccn2)CC1,2,-2,16,9,19,?,17%
COc1ccccc1OCCNC(=O)CCNC(=O)c1ccccc1OC,4,9,26,-2,0,-4%,-3%
CCOC(=O)N1CCC(N2CCN(Cc3ccccc3)C(CCO)C2)CC1 (stereo not drawn),-13,-2,76*,?,78*,0%,?
CC(=O)c1ccc(N2CCN(C(=O)C3CCCN(S(=O)(=O)c4cnc[nH]4)C3)CC2)cc1 (stereo not drawn),6,-6,32*,-2,1,-3%,-7%
